Experimental data taken from article PMC4336329 (PLoS ONE, 2015).
The whole screen tested about 310,000 compounds, of which about 14,000 (4.5%) showed an effect of 50% or more. The effect is printed as a negative number. What follows is part of a selection rich in strong results, with near analogues and random picks from the rest.

Target: human ether-à-go-go-related gene (hERG) potassium channel (human, UniProt Q12809)
Assay: primary screen, population patch clamp on CHO cells stably expressing hERG; higher = less effect of the substance
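Note: peak tail current of the secondary pulse compared with the same well before compound.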

human ether-à-go-go-related gene (hERG) potassium channel, sequence (Q12809 whole entry, looked up): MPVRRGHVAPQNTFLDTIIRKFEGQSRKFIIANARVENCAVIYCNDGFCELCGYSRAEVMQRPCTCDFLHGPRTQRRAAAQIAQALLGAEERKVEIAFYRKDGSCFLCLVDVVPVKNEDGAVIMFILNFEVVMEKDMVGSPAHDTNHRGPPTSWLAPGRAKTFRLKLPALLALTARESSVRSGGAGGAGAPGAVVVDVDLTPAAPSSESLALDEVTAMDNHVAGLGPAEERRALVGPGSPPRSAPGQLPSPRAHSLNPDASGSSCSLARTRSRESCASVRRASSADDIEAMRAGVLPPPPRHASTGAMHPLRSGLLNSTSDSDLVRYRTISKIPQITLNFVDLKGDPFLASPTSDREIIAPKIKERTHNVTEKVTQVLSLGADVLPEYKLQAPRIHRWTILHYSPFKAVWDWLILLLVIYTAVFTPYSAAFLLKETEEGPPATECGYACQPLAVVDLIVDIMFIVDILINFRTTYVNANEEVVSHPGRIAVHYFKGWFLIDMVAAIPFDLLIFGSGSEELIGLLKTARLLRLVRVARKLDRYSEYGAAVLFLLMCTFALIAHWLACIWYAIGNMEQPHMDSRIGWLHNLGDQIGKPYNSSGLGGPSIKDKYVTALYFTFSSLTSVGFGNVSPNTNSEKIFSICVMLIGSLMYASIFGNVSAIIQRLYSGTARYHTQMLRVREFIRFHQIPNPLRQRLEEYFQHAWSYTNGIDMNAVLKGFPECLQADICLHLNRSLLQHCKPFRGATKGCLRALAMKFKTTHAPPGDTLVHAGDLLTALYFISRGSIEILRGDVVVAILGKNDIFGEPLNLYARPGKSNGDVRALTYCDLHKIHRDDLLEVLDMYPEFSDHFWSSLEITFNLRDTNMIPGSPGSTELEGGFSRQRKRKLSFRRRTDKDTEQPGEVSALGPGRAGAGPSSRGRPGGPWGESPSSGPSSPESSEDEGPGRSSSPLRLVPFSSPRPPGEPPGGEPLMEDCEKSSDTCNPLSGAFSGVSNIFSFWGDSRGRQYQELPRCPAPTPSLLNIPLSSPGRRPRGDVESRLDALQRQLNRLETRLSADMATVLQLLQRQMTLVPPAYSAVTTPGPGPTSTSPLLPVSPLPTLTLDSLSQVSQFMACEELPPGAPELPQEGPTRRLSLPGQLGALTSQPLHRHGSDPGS

Compound | hERG current change (%, negative = inhibition) at 10uM [%]
Cc1cc(C(=O)CCl)c(C)n1CCc1ccc(F)cc1 | 27.2
CC(CNC(=O)c1ccc(OC2CCN(Cc3ccccn3)CC2)cc1)c1ccccc1 (stereo not shown) | -76.5
CCCOc1cccc(NC(=O)OC2CCN(C)CC2)c1.O=C(O)/C=C/C(=O)O | -15.7
CCOC(=O)Cn1c(=N)n(Cc2ccccc2F)c2ccccc21.Cl | -28.3
CCCCCn1c(SCCN2CCOCC2)nc2c1c(=O)[nH]c(=O)n2C | -66.5
COc1ccc2cc3cc(C(=O)NCc4ccccn4)oc3nc2c1 | 12.1
CCCCCn1c(SCCC(C)C)nc2c1c(=O)[nH]c(=O)n2C | -11.9
CCCN(CC(=O)Nc1cccc(Br)c1)CC(=O)Nc1ccc(F)c(F)c1F | -10.1
Cl.NS(=O)(=O)c1ccc(CCNCc2cc(Cl)ccc2OCc2ccccc2)cc1 | -74.5
Cc1ccc(C)c(NC(=O)c2cc(S(=O)(=O)N3CCCCC3)ccc2N2CCOCC2)c1 | -62.7
CN(C)CCCN(C(=O)CCS(=O)(=O)c1ccccc1)c1nc2cc3c(cc2s1)OCO3.Cl | -60
COCCNC(=O)c1cc(-c2ccccc2)nn1CC1CC(c2cccnc2)=NO1 (stereo not shown) | 2.9
CN(CC(=O)O/N=C(\N)c1ccc([N+](=O)[O-])cc1)S(=O)(=O)c1ccc2ccccc2c1 | -12.6
O=C(c1cc(F)c(F)cc1Cl)N1CCN(CCc2ccccc2)CC1 | -71.6
O=C(O)COc1ccccc1Cc1ccccc1 | 5.22
O=C(c1ccc(OC2CCN(Cc3ccccc3C(F)(F)F)CC2)cc1)N1CCCCC1 | 2.01
COc1ccc(/C=N/Nc2nc(-c3ccc(Cl)cc3)cc(C(F)(F)F)n2)c(OC)c1 | 2.62
CCOC(=O)C1CCCN(CCC(=O)Nc2ccc(C)cc2)C1.Cl (stereo not shown) | -30.4
COc1ccc(NC(=O)CN2CCC(C(N)=O)(N3CCCCC3)CC2)cc1 | 0.362
COc1ccc(C(c2nnnn2Cc2ccccc2)N2CCN(C(=O)c3ccco3)CC2)cc1OC.Cl (stereo not shown) | -19.9
CSc1ccc(S(=O)(=O)NCC(=O)OCC(=O)N2CCCCC2C)cc1[N+](=O)[O-] (stereo not shown) | 4.74
O=C(O)C(=O)O.O=C(c1cccc(F)c1)N1CCN(Cc2c[nH]c3ccccc23)CC1 | -9.05
CN(Cc1ccccc1)C(=O)CN1C(=O)NC(C)(c2ccc(C(C)(C)C)cc2)C1=O (stereo not shown) | -16.8
CCOC(=O)N1CCc2c(sc(NC(=O)CN3CCOCC3)c2C#N)C1 | -1.09
O=C(c1cncc(Br)c1)N1CCN(c2ccc([N+](=O)[O-])cc2)CC1 | -77
Oc1cccc(C2c3[nH]c4ccccc4c3CCN2Cc2ccoc2)c1 (stereo not shown) | -29.6
CCOc1ccc(OCc2cccc(C(=O)Nc3ccc(CN4CCCCC4)cc3)c2)cc1 | -63.2
CC(Oc1cccc(Cl)c1)C(=O)Nc1nc(-c2ccccn2)cs1 (stereo not shown) | 4.19

Compound | hERG current change (%, negative = inhibition) at 10uM [%]
O=C1c2cccc3c([N+](=O)[O-])ccc(c23)C(=O)N1c1ccccn1 | 7.95
CCOCCCNC(=O)C(c1ccc(OC)cc1)N(Cc1ccc2c(c1)OCO2)C(=O)c1cnccn1 (stereo not shown) | 8.96
O=C(Nc1ccc(Cl)cc1)N(Cc1cccs1)Cc1cccs1 | 0.899
O=C1CC2(CCN(C(=O)c3cccc(Br)c3)CC2)Oc2ccccc21 | -85.5
O=C(Nc1ccc(CN2CCOCC2)cc1)c1ccc(Br)o1 | 1.56
O=C(Nc1ccc(S(=O)(=O)N2C[C@@H]3C[C@@H](C2)c2cccc(=O)n2C3)cc1)c1ccc(F)cc1 | -2.39
COc1cc(OC)cc(C(=O)Nc2ccc(CN3CCCCC3)cc2)c1 | -14.7
CC(=O)N1c2ccccc2NC2=C(C(=O)CCC2)C1c1cccnc1 (stereo not shown) | 4.51
COc1ccc2nc(C)cc(Nc3ccc(N4CCOCC4)cc3)c2c1.Cl | -60.9
O=C(c1ccc(C(F)(F)F)cc1)C1CCCN(C(=O)c2csnn2)C1 (stereo not shown) | -22.6
Cn1c(SCC(=O)c2cc(Cl)c(Cl)s2)nnc1-c1ccco1 | -60.5
Br.CCCCn1c(=N)n(CC(=O)c2ccc(OC)cc2)c2ccccc21 | -73.6
CCCn1ncc(CN2CCN(CCc3ccccc3)C(CCO)C2)c1C (stereo not shown) | -46.9
O=C(c1cc([N+](=O)[O-])ccc1N1CCOCC1)N1CCN(c2ccccc2)CC1 | -32.3
CCn1c(Cc2ccccc2)nnc1SCC(=O)Nc1ccc(S(N)(=O)=O)cc1 | 2.13
CCCn1c2ccccc2c2cnn(CC(=O)NC3CCN(Cc4ccccc4)CC3)c(=O)c21 | -55.1
CCOC(=O)C1CCN(C(=O)c2ccccc2CCc2ccccc2)CC1 | -8.95
CCN(CC)C(=O)Cn1c(=O)n(CCC(=O)Nc2ccc(F)cc2)c(=O)c2sccc21 | 14.9
C=CCc1c(C)nc(-c2ccccc2)nc1N/N=C(\C)c1ccc(N)cc1 | -0.357
CC1CCN(C(=O)c2ccc3c(c2)NC(=O)CN3)CC1 | 8.49
CCC/C(=N\NC(=O)Cc1csc(N2CCOCC2)n1)c1ccccc1 | -13.5
C/C(=N/OC(=O)c1ccc(C)cc1)c1ccc(N2C(=O)C3CCCCC3C2=O)cc1 (stereo not shown) | 16
Cc1nnc(SCC(=O)c2ccc(Cl)cc2)s1 | -9.82
CC(C)(C)NC(=O)C(c1cccs1)N(C(=O)c1csnn1)c1cccc(F)c1 (stereo not shown) | -7.68
CCOc1ccc2[nH]c(=O)c(CN(Cc3cccnc3)C(=O)Nc3ccccc3OC)cc2c1 | -6.63
Cc1ccc(N2C(=O)CC(Sc3nc(-c4ccccc4)c4cc(Cl)ccc4n3)C2=O)c(C)c1 (stereo not shown) | 3.36
O=C(O)c1ccc2c(c1)OCCCO2 | 4.27
